Screening results (PubChem BioAssay)
ATXN2 expr inh: ATXN2 expression inhibition | HEK-293 ATXN2-luciferase reporter, luminescence, 24 h | Potency, µM (highest dose often 57 µM), inactives show at the top dose activity change, negative = inhibition, actives largely listed as inhibitors | actives 0.72% (n = 360,000); also: potency is read from the fitted curve at half-maximal effect; % is scaled to controls: 0 for no effect and ±100 for the full control effect; nearly all actives have a fitted effect of over 55% in size
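qHTS (up to 57 uM final) was run with 24 h compound exposure of reporter cells at 37 °C. Each well was multiplexed: SteadyGlo luminescence measured ATXN2-luciferase expression after a fluorogenic Gly-Phe-AFC viability readout (25 uM final).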
S2 tox: viability counter-screen for ATXN expression inhibitors; S2 cells (HEK-293 line with an ATXN2-luciferase reporter) viability, CellTiter-Fluor protease fluorescence, 24 h; Potency, µM (titrated, usually from 56.7 µM), hits mostly cytotoxic; actives 0.49% (n = 400,000); also: potency is read from the fitted curve at half-maximal effect; nearly all actives have a fitted effect of over 40% in size
MCF10A rereplic: inducers of DNA re-replication in MCF 10A breast cells; Potency, µM (titrated, usually from 46.1 µM), for inactives: at the highest dose activity, positive = re-replication, usual class: activators; AID 624296; MCF 10A DNA re-replication, Hoechst nuclear intensity, 48 h; actives 2.9% (n = 350,000); also: potency is read from the fitted curve at half-maximal effect; % of control where 0% means no effect; nearly all actives have a fitted effect of over 50% in size
PINK1 modulator: modulators of PINK1 expression; PINK1 immunofluorescence, high-content cytometry, 24 h; Potency, µM (top dose mostly 76.6 µM), inactives show at the top dose activation (PINK1 increase), hits mostly activators; actives 0.2% (n = 410,000); AID 624263; active = well fitted activation curve with a large enough effect; inconclusive = small, poorly fitted or top-dose-only effect; cell line not stated here; also: potency is read from the fitted curve at half-maximal effect; % of control where 0% means no effect; nearly all actives have a fitted effect of over 65% in size
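Decision-based qHTS: stable cells, 24 h exposure to five compound concentrations, CCCP as control. Fixed cells stained for PINK1 plus nuclear, mitochondrial and cell markers, cytometer read.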
IL1B secr inh: inflammasome signaling inhibition, IL-1 beta readout; THP-1 LPS/ATP IL-1B secretion, AlphaLISA, 16 h; hits give low values; activity change, % at 57.5 µM; actives 4.7% (n = 360,000); in the data active = activity change below about -50%; inconclusive = mostly about -30% to -49%; also: % is scaled to controls: 0 for no effect and ±100 for the full control effect
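Secreted IL-1B measured by AlphaLISA bead assay after 16 h compound exposure of THP-1 cells; compounds (final up to 57.5 uM) added 1 h before LPS (250 ng/mL) and ATP (1.25 mM) stimulation; lower signal means less secretion.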
SW480 rerep: DNA re-replication induction in SW480 cells | SW480 DNA re-replication, Hoechst DNA content imaging, 48 h | Potency, µM (titrated, usually from 46.1 µM), inactives show at the highest dose re-replication activation, most hits filed as activators | actives 1.8% (n = 340,000); also: potency is read from the fitted curve at half-maximal effect; % of control where 0% means no effect; nearly all actives have a fitted effect of over 55% in size
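DNA re-replication was detected as more nuclei of elevated Hoechst intensity after 48 hr exposure to compound (23 nL pinned per well of 250 cells).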
* hit, by the source's call; i = inactive; u = inconclusive; x = no result given; [ ] = remark or other dose. Sampled rows, rich in hits. Any-hit rate of the full collection: about 7.1%. Unless noted, calls follow the shape of the dose curve; as a rule, active = well fitted curve in the direction sought with a large enough effect; inconclusive = small, poorly fitted or top-dose-only effect, or another doubt; inactive = no such curve, though single readings can be large; an effect the other way counts as inactive or inconclusive.

SMILES	ATXN2 expr inh	S2 tox	MCF10A rereplic	PINK1 modulator	IL1B secr inh	SW480 rerep
Cc1ccccc1C(=O)N1CCN(c2ccccn2)CC1	-8%	i	-1%	-1%	-11	1%
CC1CN(CCC(=O)N2CCCC(C(=O)c3nccn3C)C2)Cc2cc(Cl)ccc2O1 (centres undefined)	x	i	x	2%	x	x
c1ccc(CC2=NCCN2)cc1	10%	i	-1%	0%	-13	-24%
O=C(COC(=O)Cn1cc(C(F)(F)F)ccc1=O)NCc1ccccc1	6%	i	-3%	-1%	-8	-40%
COc1cc2c(cc1OC)C(=O)CC2	21%	i	x	x	x	x
COc1ccc(-c2cc(-c3ccccc3)c(C#N)c(SCC(=O)O)n2)cc1	-6%	i	0%	-2%	-6	u
COc1ccc(C(=O)NCc2nnc(SCC(=O)N3CCCC3)o2)cc1OC	7%	i	-5%	1%	-55*	4%
O=c1oc2ccc(Cl)cc2cc1-c1ccccc1	5%	i	14%	8%	-3	-4%
COc1cccc(CC2(CO)CCCN(Cc3ccccc3Cl)C2)c1 (centres undefined)	27%	i	4.6µM*	7%	0	-10%
O=C(Nc1cccc(S(=O)(=O)NC2=NCCC2)c1)c1cc(-c2ccco2)nc2ccccc12	0%	i	0%	7%	35	-73%
COc1ccc(NC(=O)C2=Cc3ccccc3OC2)cc1	17%	i	1%	0%	-51*	11%
CC(CC12CC3CC(CC(C3)C1)C2)NCc1ccccc1O (centres undefined)	-53%	u	u	1%	-85*	u
CCCCn1c(-c2ccc(S(=O)(=O)N3CCOCC3)cc2)csc1=Nc1ccccc1	x	x	x	0%	x	x
CCOc1ccc(N/C(C)=C\C(=O)c2ccc3c(c2)OCCO3)cc1	18%	u	u	6%	-11	-2%
CCCCN(C)C(=O)C1CCCN(c2ncnc3onc(-c4ccc(F)cc4)c23)C1 (centres undefined)	-17%	u	x	0%	x	x
CC[n+]1c(C=C2C=C(C)OC(C)=C2)sc2ccccc21	11µM*	u	u	22µM*	-95*	18µM*
COc1ccc(NC(=O)c2c(NCc3ccc(N(C)C)cc3)sc3c2CCC3)cc1	0%	i	x	2%	x	x
CCOC(=O)CNC(=O)CSc1nc(C(C)C)nc2c1cnn2-c1ccccc1	x	i	x	5%	6	x
COc1ccc(CNC(=S)Nc2ccc3nc(N4CCN(C)CC4)cc(C)c3c2)cc1	-1%	i	u	-1%	-101*	9%
COc1cc(=O)n2c(c1C(=O)NCc1ccco1)CCN(Cc1cccc(C(F)(F)F)c1)CC2	x	i	x	2%	x	x
Cc1ccc(-n2nc3cc(C)c(NC(=S)NC(=O)/C=C/c4ccco4)cc3n2)cc1	39%	i	5%	21%	15	3.7µM*
Cc1ccc(NC(=S)NC(NC(=O)c2ccccc2)C(Cl)(Cl)Cl)c(C)c1 (centres undefined)	0%	u	u	40µM*	u	4%
CCSC1=NC(C)(C)C=C(C)N1	u	i	-2%	6%	16	-7%
CN1CCN(/N=C/c2ccc(-c3ccc([N+](=O)[O-])cc3Cl)o2)CC1	17%	x	11%	2%	-81*	16%
C=CCn1c(=O)c(C(=O)Nc2ccccc2O)c(O)c2ccccc21	5%	i	20%	8%	24	0%
SMILES	ATXN2 expr inh	S2 tox	MCF10A rereplic	PINK1 modulator	IL1B secr inh	SW480 rerep
Cc1ccc(NC(=O)CSc2nc(-c3ccco3)nc3cc(=O)[nH]n23)cc1C	9%	i	x	9%	x	x
N#C/C(=C\c1c(Oc2ccccc2F)nc2ccccn2c1=O)C(=O)NC1CCS(=O)(=O)C1 (centres undefined)	39%	x	16µM*	1%	u	u
Cc1cc(-c2n[nH]c(=S)n2/N=C/C(Cl)=C/c2ccccc2)n[nH]1	36%	i	4.6µM*	15%	-97*	u
O=C(NCc1cccnc1)c1ccc(NC(=O)c2ccc([N+](=O)[O-])cc2)cc1	-22%	i	14%	-1%	7	-7%
CCn1nc(-c2ccc(C)cc2)nc2c(=O)n(C)c(=O)nc1-2	x	x	x	3%	x	x
Clc1nc(-c2ccccn2)nc2scc(-c3ccccc3)c12	-17%	u	u	2%	-60*	u
CN(C(=O)COC(=O)CNC(=O)CNC(=O)c1ccc(Cl)cc1Cl)c1ccccc1	9%	i	u	3%	-143*	-5%
CCOc1ccc(CCNC(=O)c2cc(C)nc3c2c(C)nn3-c2cccc(F)c2)cc1	4%	i	x	-1%	x	x
O=c1c2ccccc2oc2c1ccc1ccccc12	51%	i	-19%	-1%	19	11%
COc1ccc(S(=O)(=O)N(CC(=O)O)c2ccccc2)cc1	16%	i	3.7µM*	-1%[38.3 µM]	-16	5%
COc1cccc(C(=O)NCC(c2ccc(N(C)C)cc2)N2CCOCC2)c1OC (centres undefined)	x	x	x	-1%	x	x
CCN1CCN(CCNC(=O)c2ccc(/C=C3/Sc4ccccc4N(Cc4cccc(Cl)c4)C3=O)cc2)CC1	25µM*	28µM*	21µM*	1%	-99*	7%
CCc1nc(NCCCn2ccnc2)c2oc3ccccc3c2n1	-4%	i	11%	0%	-18	-3%
O=C(N/N=C/c1ccsc1)c1cc(-c2ccncc2)nc2ccccc12	-18%	u	9.2µM*	5%	4	7.3µM*
CCOC(=O)c1sc(-c2ccc(Cl)cc2Cl)nc1O	6%	x	u	3%	-19	21µM*
CCOC(=O)c1cccnc1SCC(=O)Nc1ccc(C)cc1C	x	x	x	-1%	x	x
Cc1ccc2nc3c(c(N)c2c1)CCN3c1ccccc1	-18%	i	15%	1%	-77*	3%
COc1cccc(-c2nc(SCc3ccc(C)cc3)n3[nH]c(=O)cc3n2)c1	-5%	i	x	1%	x	x
Cc1ccc(C(=O)c2cc(O)c(O)c([N+](=O)[O-])c2)cc1	-13%	i	x	x	x	x
Nc1nnc(CC(=O)N/N=C/c2ccc(-c3ccc(F)cc3)o2)s1	-9%	i	-1%	1%	-51*	-5%
CN1CC=C2C(C#N)=C(N)C(C#N)(C#N)[C@H](c3cccc(Cl)c3)C2C1 (some centres undefined)	-20%	i	7%	11µM*	-3	-2%
COc1ccc(CN(C(=O)c2snc(C(N)=O)c2N)C(CC(C)C)C(=O)NC2CCCCC2)cc1 (centres undefined)	-13%	i	17%	1%	-71*	22%
